Common to all, as to assay: NCI-60 one-dose screen, 48 h (100 = growth as untreated, 0 = no growth, -100 = all killed)
Common to all, as to conditions: 10 µM unless noted

The subject of assay [1] is T-47D breast.
The subject of assay [2] is MDA-MB-435 melanoma.
Assay [3] deals with SW-620 colon.
In assay [4] the test system is MCF7 breast.
The test system of assay [5] is HCT-116 colon.
The test system of assay [6] is HCC-2998 colon.
In assay [7] the test system is KM12 colon.
The subject of assay [8] is BT-549 breast.

Structures are written as SMILES. The panel holds about 83,000 compounds, 20% with a hit somewhere; the sample as a whole holds those more often.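 96-well plates, one dose, 48 hours. Percent growth reported; active if below 10.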 Unmarked numbers belong to inactive results. The source made the active and inactive calls.

As for `CC(=C(c1ccc(OCCN(C)C)cc1)c1ccc(OCCN(C)C)cc1)c1ccc(Cl)cc1`, the growth in assay [1] was -53.7% (active); in assay [2] it was -82.8% (active); in assay [3], -71.5% (active); in assay [4], -77.6% (active); in assay [5], -65.1% (active); in assay [6], -87.7% (active). Besides, the growth in assay [7] was -65.2% (active).
Consider `Cc1ccc2c(n1)C(=O)C(Cl)=C(Nc1ccc(C)c(C)c1)C2=O`, for which the growth in assay [1] was 3.29% (active); in assay [2], -82.6% (active); in assay [3], 33.5%; in assay [4], -60.5% (active); in assay [5], 12.2%; in assay [6], 57.6%. Also, the growth in assay [7] is 51.9%.
As for `Cn1ncc2ncc(-c3ccc4ncc(C#N)c(N5CCc6cc(F)c(Cl)cc65)c4c3)cc21`, the growth is 5.2% (active) in assay [1]; 37.4% in assay [8]; 27.1% in assay [2]; 9.79% (active) in assay [4]; 53.1% in assay [5]; 46.4% in assay [6]. The growth in assay [7] was 52.5%.
Turning to `Fc1ccc2nc(-c3cnn4cccnc34)sc2c1`, the growth in assay [1] was 44.2%; in assay [2] it was 108%; in assay [3], 93.7%; in assay [4] it was 26.7%; in assay [5], 88.8%; in assay [6], 83%. For the same compound, the growth in assay [7] was 79.8%.
Take `CN(C)CCNc1ccc2ncc(C#Cc3cncc(C(=O)Nc4ccc(CN5CCN(C)CC5)c(C(F)(F)F)c4)c3)n2n1`: the growth was 78.7% in assay [1]; -8.5% (active) in assay [8]; 40.5% in assay [2]; -51.9% (active) in assay [4]; 5.01% (active) in assay [5]; -25.9% (active) in assay [6]. Moreover, the growth in assay [7] is -8.42% (active).
Turning to `NC(=O)c1c(NC(=O)c2ccc(C(F)(F)F)cc2)sc2c1CCC(=O)C2`, the growth in assay [1] is -28.9% (active); in assay [2] it was -8.14% (active); in assay [3] it was -17.5% (active); in assay [4], 5.66% (active); in assay [5] it was 3.88% (active); in assay [6] it was 32.3%. Also, in assay [7], the growth was 3.34% (active).
For `CCCC[n+]1ccc(SCC(=O)n2ccc3ccccc32)c2ccccc21`, the growth in assay [1] was 73.3%; in assay [2], 101%; in assay [3], 102%; in assay [4] it was 83%; in assay [5] it was 93.1%; in assay [6], 109%. In addition, in assay [7], the growth was 92.5%.
Consider `Fc1cccc(Cl)c1/C=N/Nc1nc(N/N=C/c2c(F)cccc2Cl)nc(N2CCCCC2)n1`, for which the growth in assay [1] is 11%; in assay [8] it was 68.4%; in assay [2], 3.75% (active); in assay [4], 3.1% (active); in assay [5] it was 19.5%; in assay [6], 24.4%. Further, the growth in assay [7] is 10.8%.
Regarding `CN(C)S(=O)(=O)c1ccc(-c2nc(C(Cl)Cl)nc3cc(-c4ccc(F)cc4)nn23)cc1`, the growth was 38% in assay [1]; 6.53% (active) in assay [2]; 4.42% (active) in assay [3]; 15% in assay [4]; 8.78% (active) in assay [6]; 7.53% (active) in assay [7].
For the compound `Oc1[nH]c2ccc(Cl)cc2c1N=Nc1nc(N=Nc2c(O)[nH]c3ccc(Cl)cc23)nc(N2CCOCC2)n1`, the growth is 29.3% in assay [1]; -6.36% (active) in assay [8]; 63.5% in assay [2]; 43.1% in assay [4]; 45.4% in assay [5]; 75.5% in assay [6]. For the same compound, in assay [7], the growth is 81.2%.
As to `CCS(=O)(=O)Nc1ccc(C(=O)CC2(O)C(=O)Nc3ccccc32)cc1` (stereo not drawn), the growth in assay [1] is 89.1%; in assay [8], 116%; in assay [2] it was 108%; in assay [4], 92.3%; in assay [5], 104%; in assay [6], 100%. Also, the growth in assay [7] is 101%.
On to `Cc1ccc(C(=O)Nc2ccc(CNCCN3CCNCC3)c(C(F)(F)F)c2)cc1C#Cc1cnc2cccnn12`, for which the growth in assay [1] was 3.12% (active); in assay [2], -76.2% (active); in assay [3] it was -11.1% (active); in assay [4], -82.9% (active); in assay [5], -58.5% (active); in assay [6] it was 3.91% (active). Further, in assay [7], the growth is -45.6% (active).
In the case of `C#Cc1cc(C(=O)Nc2ccc(CNCCN3CCOCC3)c(C(F)(F)F)c2)ccc1C`, the growth was 82.1% in assay [1]; 94.9% in assay [2]; 97.5% in assay [3]; 83.5% in assay [4]; 90.2% in assay [5]; 102% in assay [6]. Besides, the growth in assay [7] is 96.2%.
As for `Cc1ccc2c(n1)C(=O)C(Cl)=C(Nc1cccc(C)c1C)C2=O`, the growth is 44% in assay [8]; -86.5% (active) in assay [2]; -9.92% (active) in assay [3]; -59.3% (active) in assay [4]; -42.9% (active) in assay [5]; 51.6% in assay [6]. Also, the growth in assay [7] was 26.1%.
Regarding `Cn1c(SCC(=O)c2ccc(Br)cc2)nc2ccccc2c1=O`, the growth in assay [8] was 98.9%; in assay [2] it was 103%; in assay [3], 102%; in assay [4], 51.7%; in assay [5], 86.1%; in assay [6], 108%. In addition, the growth in assay [7] was 98.7%.
In the case of `C/C(=N\NC(=O)Nc1ccccc1)c1nnn(-c2ccc([N+](=O)[O-])cc2)c1C`, the growth is 111% in assay [8]; 104% in assay [2]; 104% in assay [3]; 97.9% in assay [4]; 99.5% in assay [5]; 106% in assay [6]. The growth in assay [7] is 101%.
With `NC(=S)n1c(=O)n(-c2cccc(C(F)(F)F)c2)c(=O)c2cc(-c3ccc(F)cc3F)ccc21`, the growth in assay [8] was -7.8% (active); in assay [2], 2.32% (active); in assay [3] it was 15%; in assay [4], 1.71% (active); in assay [5], 3.05% (active); in assay [6] it was 20.1%. Further, in assay [7], the growth is 6.48% (active).
On to `CCOC(=O)c1c(NC(=O)c2cccc(C(F)(F)F)c2)sc2c3c(ccc12)OCN(C)C3`, for which the growth in assay [2] is -55.5% (active); in assay [4], -81.9% (active); in assay [5], -89.4% (active); in assay [6], -88.9% (active); in assay [7] it was -11.3% (active).
For `CCNC(=O)Oc1ccc(/C(=C(/C)c2ccc(Cl)cc2)c2ccc(OCCN3CCCCCC3)cc2)cc1`, the growth was 77.5% in assay [8]; 22.5% in assay [2]; -74.5% (active) in assay [3]; -37.8% (active) in assay [4]; -80% (active) in assay [5]; 26.1% in assay [6]. Further, in assay [7], the growth was 12.7%.
On to `C#C[C@]1(O)CC[C@H]2[C@@H]3CC=C4c5sc(Nc6cc(C)cc(C)c6)nc5CC[C@]4(C)[C@H]3CC[C@@]21C`, for which the growth in assay [8] was -4.65% (active); in assay [2] it was 20.7%; in assay [4] it was -52.5% (active); in assay [5], 12.5%; in assay [6] it was 40.2%; in assay [7], -7.08% (active).
As for `CC(C)Sc1nc(-c2ccccc2)c(C#N)c(N2CCOCC2)n1`, the growth in assay [8] is 111%; in assay [2], 88%; in assay [3], 74.2%; in assay [4], 72.8%; in assay [5], 43.5%; in assay [6], 69.5%. Moreover, in assay [7], the growth was 88.3%.
Take `O=C1c2ccccc2C23C(=C(c4cncnc4)c4ccccc42)CCCN13` (stereo not drawn): the growth in assay [8] is 120%; in assay [2], 94.6%; in assay [3] it was 103%; in assay [4] it was 103%; in assay [6], 103%; in assay [7], 96.6%.
Turning to `COc1ccc2c(c1)c(-c1nnc(N)nc1-c1c[nH]c3ccc(F)cc13)cn2C`, the growth in assay [8] is 53.5%; in assay [2], 3.37% (active); in assay [3], 25.7%; in assay [4], 18.9%; in assay [5], 21.4%; in assay [6], 74.6%. Further, in assay [7], the growth is 22.9%.
As for `COc1ccc2c(c1)c(/C=N/Nc1ccnc3cc(Cl)ccc13)cn2C`, the growth is -76.9% (active) in assay [8]; -92.9% (active) in assay [2]; -76.6% (active) in assay [3]; -80.2% (active) in assay [4]; -82.3% (active) in assay [5]; -86.3% (active) in assay [6]. Besides, the growth in assay [7] is -78.1% (active).
For `CC(C)(C)c1cc(NC(=O)Nc2ccc(-c3cn4c5c(sc4n3)CCc3c[nH]cc3-5)cc2)no1`, the growth in assay [8] is 18.7%; in assay [2] it was 26%; in assay [3], 17.8%; in assay [4] it was -6.97% (active); in assay [5] it was 23.2%; in assay [6], 24%. Further, in assay [7], the growth was 6.68% (active).
For `O=C(CSc1nnc(-c2ccc(Cl)cc2)n1-c1ccccc1)Nc1cccc(F)c1`, the growth is 50.4% in assay [8]; 49.6% in assay [2]; 30.9% in assay [3]; 39% in assay [4]; -13.8% (active) in assay [5]; 59.7% in assay [6]. For the same compound, in assay [7], the growth was 53.3%.
Regarding `CCN(CC)c1ccc(/C=N/NC(=O)c2ccc(NS(C)(=O)=O)cc2)c(O)c1`, the growth in assay [8] is 11.6%; in assay [2] it was 28.8%; in assay [3], 36.9%; in assay [4] it was 6.08% (active); in assay [5], 21.7%; in assay [6], 38.5%. The growth in assay [7] is 15.2%.
In the case of `Cn1cc(-c2nn3cc(-c4ccncc4)nc3s2)c2cc(Br)ccc21`, the growth in assay [8] was 49.5%; in assay [2], 32.4%; in assay [3], 42.3%; in assay [4] it was 26.2%; in assay [5] it was 25%; in assay [6] it was 58.9%. Also, in assay [7], the growth was 65.8%.
Turning to `CCCCN1C(=O)/C(=c2\sc3n(c2=O)C2C(NN=3)N(CC)C(=O)N2CC)c2cccc(C)c21` (stereo not drawn), the growth is 82.4% in assay [8]; -31% (active) in assay [2]; 39.7% in assay [3]; 21.1% in assay [4]; 61.1% in assay [6]; 33.3% in assay [7].
On to `Cn1cc(-c2nn3cc(-c4ccncc4)nc3s2)c2cc(F)ccc21`, for which the growth in assay [8] was 64.6%; in assay [2], 83.2%; in assay [3], 68.9%; in assay [4], 18.2%; in assay [5] it was 45.7%; in assay [6], 91.4%. In addition, in assay [7], the growth was 81.8%.
On to `CCNCCOc1ccc(/C(=C(/CC)c2ccc(Cl)cc2)c2ccc(OCCCN(C)C)cc2)cc1`, for which the growth is -91.7% (active) in assay [8]; -74.2% (active) in assay [2]; -62.1% (active) in assay [3]; -82.5% (active) in assay [4]; -72.4% (active) in assay [5]; -84.2% (active) in assay [6]. Further, the growth in assay [7] is -85.3% (active).
Take `Cc1ccc(C)c(NC2=C(Cl)C(=O)c3nc(C)ccc3C2=O)c1`: the growth is -5.46% (active) in assay [8]; -82.4% (active) in assay [2]; -49.2% (active) in assay [3]; -58.5% (active) in assay [4]; -74.1% (active) in assay [5]; 17.7% in assay [6]. Besides, the growth in assay [7] is 36.7%.

Source of the values: PubChem BioAssay (NCI).
